Activity calls are given as the source filed them. How the source made its calls: active means hit-call score of the fitted dose curve at least 0.9, where 1 is the maximum; inactive means score below 0.9.
Legend:
[1] = molecular target: Transcription factor E2F1 (Homo sapiens) (UniProt Q01094); experiment: ATG_E2F_CIS: Attagene CIS-FACTORIAL HepG2 Assay for human E2F Transcription Factor 1 (AID 2282935); details: HepG2 Attagene cis-reporter, E2F reporter RNA transcripts; actives raise or lower the signal
Transcription factor E2F1 (Homo sapiens), sequence (Q01094 whole entry, looked up): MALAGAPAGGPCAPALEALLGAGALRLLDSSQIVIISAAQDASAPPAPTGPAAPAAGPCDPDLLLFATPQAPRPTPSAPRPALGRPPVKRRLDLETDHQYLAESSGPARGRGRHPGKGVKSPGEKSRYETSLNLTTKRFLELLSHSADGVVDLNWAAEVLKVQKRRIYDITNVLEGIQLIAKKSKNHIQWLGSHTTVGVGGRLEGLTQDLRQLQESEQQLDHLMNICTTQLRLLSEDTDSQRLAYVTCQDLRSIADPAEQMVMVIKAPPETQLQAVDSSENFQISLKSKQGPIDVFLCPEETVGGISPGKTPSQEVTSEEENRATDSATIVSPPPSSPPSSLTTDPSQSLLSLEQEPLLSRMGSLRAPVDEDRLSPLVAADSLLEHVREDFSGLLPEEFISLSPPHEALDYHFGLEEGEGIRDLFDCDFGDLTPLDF
Summary of the method: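 Gain or loss of reporter transcript, fitted against DMSO, reflects E2F1-driven transcription. Transiently transfected HepG2 dosed 24 h before RNA isolation. Quantified by fluorescent RT-PCR products separated by capillary electrophoresis.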

[2] = ATG_E_Box_CIS: Attagene CIS-FACTORIAL HepG2 Assay for human Enhancer Box (E-box) (AID 2282936); details: HepG2 E-box cis-reporter transcription, actives raise or lower the signal
Summary of the method: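 E-box-driven reporter transcripts measured in transiently transfected HepG2 after 24 h exposure: RNA reverse-transcribed, PCR-amplified, fluorescently labelled, digested and resolved by capillary electrophoresis. Gain or loss relative to DMSO.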

[3] = ATG_EGR_CIS: Attagene CIS-FACTORIAL HepG2 Assay for human Early Growth Response 1 (EGR1) (AID 2282938); details: HepG2 Attagene CIS-FACTORIAL EGR reporter mRNA; actives raise or lower the signal
Summary of the method: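 After a 24 h treatment of transiently transfected HepG2 cells, total RNA was reverse-transcribed and reporter sequences PCR-amplified, labelled and run on capillary electrophoresis. Reporters sit under cis-regulatory promoters sensing endogenous factors.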

[4] = ATG_M_19_CIS: Attagene CIS-FACTORIAL HepG2 Assay for M19 Transcription Factor (Internal Marker) (AID 2282939); details: HepG2 Attagene CIS-FACTORIAL M19 internal marker reporter; actives raise or lower the signal
Summary of the method: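 Transfect HepG2 with MRTU reporter library → dose chemical, 24 h → isolate total RNA, reverse-transcribe with oligo(dT) → PCR, 6-FAM label, HpaI cut (2 h, 37 C) → capillary electrophoresis. Bidirectional fit vs DMSO.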

[5] = ATG_ERE_CIS: Attagene CIS-FACTORIAL HepG2 Assay for Estrogen Response Element (ERE) (AID 2282940); details: HepG2 ERE cis-reporter, Attagene RNA transcript; actives raise or lower the signal
Summary of the method: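 Transient MRTU transfection of human HepG2; cis-element promoters; 24 h dosing; total RNA → RT (oligo dT) → PCR → 6-FAM primer extension → HpaI digest → CE fluorescence. Bidirectional fit, DMSO baseline.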

[6] = ATG_Ets_CIS: Attagene CIS-FACTORIAL HepG2 Assay for human Erythroblast Transformation Specific (ETS) (AID 2282941); details: HepG2 ETS cis-reporter transcription, actives raise or lower the signal
Summary of the method: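 Cis-regulated reporter mRNA induction in HepG2 (transient transfection), 24 h exposure, RT-PCR plus capillary electrophoresis detection; DMSO serves as negative control and baseline.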

[7] = molecular target: Hepatocyte nuclear factor 3-beta (Homo sapiens) (UniProt Q9Y261); experiment: ATG_FoxA2_CIS: Attagene CIS-FACTORIAL HepG2 Assay for human Forkhead box A2 (FOXA2) (AID 2282942); details: HepG2 cis-reporter transcription factor activity, 24 h; actives raise or lower the signal
Hepatocyte nuclear factor 3-beta (Homo sapiens), sequence (Q9Y261 whole entry, looked up): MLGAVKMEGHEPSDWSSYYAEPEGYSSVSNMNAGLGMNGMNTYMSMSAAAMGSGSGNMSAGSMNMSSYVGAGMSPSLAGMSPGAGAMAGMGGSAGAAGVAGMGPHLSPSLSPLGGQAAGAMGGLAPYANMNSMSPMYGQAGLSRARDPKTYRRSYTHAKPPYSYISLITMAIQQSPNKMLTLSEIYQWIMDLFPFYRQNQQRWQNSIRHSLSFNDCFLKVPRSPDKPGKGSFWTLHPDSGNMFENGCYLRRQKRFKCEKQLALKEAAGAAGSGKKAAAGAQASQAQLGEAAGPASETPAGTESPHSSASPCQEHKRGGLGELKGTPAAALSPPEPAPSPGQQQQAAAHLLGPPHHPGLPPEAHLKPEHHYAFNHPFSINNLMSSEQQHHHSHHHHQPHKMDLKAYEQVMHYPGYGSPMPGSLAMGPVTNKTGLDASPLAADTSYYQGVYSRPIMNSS
Summary of the method: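 24 h dosing of HepG2 bearing cis-reporter constructs; mRNA readout by RT-PCR/CE fluorescence; bidirectional fit, DMSO baseline.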

[8] = ATG_FoxO_CIS: Attagene CIS-FACTORIAL HepG2 Assay for human Forkhead box O (FoxO) (AID 2282943); details: HepG2 Attagene cis-reporter, FoxO element, mRNA; actives raise or lower the signal
Summary of the method: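 Endogenous transcription factor activity read from multiplexed cis-promoter reporter transcripts in transiently transfected HepG2, 24 h after dosing. Reporter RNA measured via RT-PCR plus capillary electrophoresis of FAM-labeled products; gain or loss relative to DMSO.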

[9] = ATG_GATA_CIS: Attagene CIS-FACTORIAL HepG2 Assay for human GATA Binding Protein (AID 2282944); details: HepG2 GATA cis-element reporter, Attagene multiplex mRNA; actives raise or lower the signal
Summary of the method: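 Transient MRTU transfection, HepG2, 24 h compound exposure. Total RNA → oligo(dT) RT → PCR → 6-FAM primer extension → HpaI cut → CE. Bidirectional fit vs DMSO.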

[10] = ATG_GLI_CIS: Attagene CIS-FACTORIAL HepG2 Assay for human Zinc Finger Protein GLI1 (AID 2282945); details: HepG2, Attagene cis-factorial reporter mRNA, GLI element; actives raise or lower the signal
Summary of the method: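 Bidirectional curve fits relative to DMSO, using reporter mRNA levels from RT-PCR plus capillary electrophoresis. Cells were HepG2 transiently carrying cis-regulated reporter constructs, harvested 24 h after dosing.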

[11] = molecular target: Bile acid receptor (Homo sapiens) (UniProt Q96RI1); experiment: ATG_IR1_CIS: Attagene CIS-FACTORIAL HepG2 Assay for human Nuclear Receptor Subfamily 1 Group H Member 4 (NR1H4), IR1 submotif (AID 2282946); details: IR1 reporter transcription, actives raise or lower the signal
Bile acid receptor (Homo sapiens), sequence (Q96RI1 whole entry, looked up): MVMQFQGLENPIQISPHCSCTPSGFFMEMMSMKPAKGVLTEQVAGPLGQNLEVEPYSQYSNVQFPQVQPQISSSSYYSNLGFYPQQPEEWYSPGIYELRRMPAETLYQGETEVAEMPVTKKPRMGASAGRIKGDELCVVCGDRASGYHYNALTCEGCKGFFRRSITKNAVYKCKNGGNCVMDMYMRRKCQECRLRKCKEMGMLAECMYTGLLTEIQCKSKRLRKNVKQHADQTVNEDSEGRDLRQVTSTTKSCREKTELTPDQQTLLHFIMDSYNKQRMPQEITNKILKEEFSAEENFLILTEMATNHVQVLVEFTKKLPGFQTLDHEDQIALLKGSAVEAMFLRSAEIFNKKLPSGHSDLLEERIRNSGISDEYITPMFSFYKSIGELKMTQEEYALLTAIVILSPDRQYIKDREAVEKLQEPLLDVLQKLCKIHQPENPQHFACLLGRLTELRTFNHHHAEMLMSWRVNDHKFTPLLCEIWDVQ
Summary of the method: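 HepG2 cells transiently transfected with multiplexed cis-element reporter units read endogenous transcription factor activity. After 24 h compound exposure, reporter mRNA was quantified by RT-PCR, fluorescent labelling, HpaI digestion and capillary electrophoresis; bidirectional fitting versus DMSO baseline.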

[12] = ATG_GRE_CIS: Attagene CIS-FACTORIAL HepG2 Assay for human Glucocorticoid Response Elements (GRE) (AID 2282947); details: HepG2 GRE cis-reporter, Attagene multiplex mRNA; actives raise or lower the signal
Summary of the method: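 Reporter transcripts read by RT-PCR with capillary electrophoresis fluorescence after a 24 h chemical exposure of HepG2 cells transiently transfected with multiple cis-element reporter units. Gain or loss fitted against DMSO.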

[13] = ATG_ISRE_CIS: Attagene CIS-FACTORIAL HepG2 Assay for human Interferon Regulatory Factor 1 (IRF1) binding to an Interferon-Stimulated Response Element (ISRE) (AID 2282948); details: HepG2 ISRE cis-reporter (Attagene), mRNA transcription readout; actives raise or lower the signal
Summary of the method: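 Multiplexed mRNA reporter readout in human liver HepG2 cells: cis-element-driven reporters transfected, compound added for 24 h, transcripts amplified, fluorescently labelled and sized by capillary electrophoresis; curve fitting bidirectional against DMSO.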

[14] = ATG_M_32_CIS: Attagene CIS-FACTORIAL HepG2 Assay for M32 Transcription Factor (Internal Marker) (AID 2282949); details: HepG2 Attagene cis-factorial M32 reporter, mRNA; actives raise or lower the signal;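 further: background control marker of the multiplexed CIS panel rather than a real target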
Summary of the method: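 HepG2 transfectants (cis-regulated reporter transcription units) dosed 24 h. Reporter mRNA by RT-PCR plus CE, analysed as gain or loss relative to DMSO.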

[15] = molecular target: Hypoxia-inducible factor 1-alpha (Homo sapiens) (UniProt Q16665); experiment: ATG_HIF1a_CIS: Attagene CIS-FACTORIAL HepG2 Assay for human Hypoxia Inducible Factor 1 (HIF1A) (AID 2282951); details: HepG2 Attagene cis-factorial HIF1a reporter transcription; actives raise or lower the signal
Hypoxia-inducible factor 1-alpha (Homo sapiens), sequence (Q16665 whole entry, looked up): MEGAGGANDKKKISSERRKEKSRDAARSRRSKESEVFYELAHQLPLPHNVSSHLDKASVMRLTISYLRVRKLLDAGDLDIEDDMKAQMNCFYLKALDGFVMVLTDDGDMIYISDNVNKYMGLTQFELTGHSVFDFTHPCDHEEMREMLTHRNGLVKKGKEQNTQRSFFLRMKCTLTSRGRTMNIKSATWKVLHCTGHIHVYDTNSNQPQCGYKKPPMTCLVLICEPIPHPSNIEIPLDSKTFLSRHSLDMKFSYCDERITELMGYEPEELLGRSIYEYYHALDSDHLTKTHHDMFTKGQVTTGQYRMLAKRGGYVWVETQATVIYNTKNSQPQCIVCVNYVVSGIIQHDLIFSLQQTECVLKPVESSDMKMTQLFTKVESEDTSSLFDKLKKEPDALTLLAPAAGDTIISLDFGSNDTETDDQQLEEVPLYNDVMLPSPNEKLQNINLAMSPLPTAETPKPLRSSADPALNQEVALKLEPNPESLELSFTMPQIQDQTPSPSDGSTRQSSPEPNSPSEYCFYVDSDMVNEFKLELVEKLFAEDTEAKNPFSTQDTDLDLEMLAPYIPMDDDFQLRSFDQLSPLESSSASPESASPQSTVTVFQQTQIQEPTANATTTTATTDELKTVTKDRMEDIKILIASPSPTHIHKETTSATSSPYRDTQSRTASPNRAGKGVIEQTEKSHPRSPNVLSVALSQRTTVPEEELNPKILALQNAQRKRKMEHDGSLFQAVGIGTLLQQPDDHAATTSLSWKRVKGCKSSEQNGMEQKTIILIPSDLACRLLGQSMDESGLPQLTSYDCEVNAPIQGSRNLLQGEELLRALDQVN
Summary of the method: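 After 24 h chemical exposure of reporter-transfected HepG2 cells, reporter cDNA was PCR-amplified, labelled by 6-FAM primer extension (2 min 95 C, 20 s 68 C, 10 min 72 C), HpaI-cut (2 h, 37 C) and analysed by CE.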

[16] = molecular target: Hepatocyte nuclear factor 6 (Homo sapiens) (UniProt Q9UBC0); experiment: ATG_HNF6_CIS: Attagene CIS-FACTORIAL HepG2 Assay for human Hepatocyte Nuclear Factor 6 (HNF6) (AID 2282952); details: HepG2 Attagene cis-factorial HNF6 reporter transcription; actives raise or lower the signal
Hepatocyte nuclear factor 6 (Homo sapiens), sequence (Q9UBC0 whole entry, looked up, the tested form may be a part): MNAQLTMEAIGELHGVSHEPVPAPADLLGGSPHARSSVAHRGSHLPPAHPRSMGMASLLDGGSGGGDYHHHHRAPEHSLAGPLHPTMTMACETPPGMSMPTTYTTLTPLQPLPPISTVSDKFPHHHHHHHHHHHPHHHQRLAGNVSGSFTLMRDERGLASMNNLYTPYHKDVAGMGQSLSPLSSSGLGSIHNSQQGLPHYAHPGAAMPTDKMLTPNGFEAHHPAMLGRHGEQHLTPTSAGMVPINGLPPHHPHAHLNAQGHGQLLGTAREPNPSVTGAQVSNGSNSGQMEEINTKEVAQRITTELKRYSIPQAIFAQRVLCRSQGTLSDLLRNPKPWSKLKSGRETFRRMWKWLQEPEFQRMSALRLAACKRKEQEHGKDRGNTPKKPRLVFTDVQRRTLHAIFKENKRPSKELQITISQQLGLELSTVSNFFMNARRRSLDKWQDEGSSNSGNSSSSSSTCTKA
Summary of the method: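 Using cis-element reporters in HepG2 liver cells, the assay tracks endogenous factor-driven transcription 24 h post-dosing. Signal comes from 6-FAM-labelled, HpaI-digested RT-PCR fragments, with gain or loss scored against DMSO.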

[17] = molecular target: Heat shock factor protein 1 (Homo sapiens) (UniProt Q00613); experiment: ATG_HSE_CIS: Attagene CIS-FACTORIAL HepG2 Assay for human Heat Shock Transcription Factor 1 (HSE) (AID 2282953); details: HepG2 HSE cis-reporter, Attagene RNA transcription; actives raise or lower the signal
Heat shock factor protein 1 (Homo sapiens), sequence (Q00613 whole entry, looked up): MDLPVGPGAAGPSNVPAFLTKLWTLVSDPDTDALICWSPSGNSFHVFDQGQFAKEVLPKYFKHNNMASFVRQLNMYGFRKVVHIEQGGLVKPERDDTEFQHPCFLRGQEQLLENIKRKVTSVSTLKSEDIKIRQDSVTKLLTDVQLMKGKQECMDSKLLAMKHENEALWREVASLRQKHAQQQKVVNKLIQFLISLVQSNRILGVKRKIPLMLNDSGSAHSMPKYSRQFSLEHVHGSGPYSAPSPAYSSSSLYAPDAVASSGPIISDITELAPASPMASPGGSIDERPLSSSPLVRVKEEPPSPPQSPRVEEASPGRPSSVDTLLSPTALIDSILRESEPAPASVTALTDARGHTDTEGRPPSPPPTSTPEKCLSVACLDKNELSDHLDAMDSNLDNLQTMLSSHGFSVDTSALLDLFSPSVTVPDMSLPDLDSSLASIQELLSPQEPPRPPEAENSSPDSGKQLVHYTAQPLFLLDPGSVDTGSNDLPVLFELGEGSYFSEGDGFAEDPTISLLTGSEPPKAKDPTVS
Summary of the method: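 HepG2, transient MRTU transfection, cis-promoter reporters (endogenous TF activity). 24 h compound. RNA → oligo(dT) RT → PCR → 6-FAM primer extension → HpaI cut → CE. Bidirectional fit vs DMSO.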

[18] = ATG_MRE_CIS: Attagene CIS-FACTORIAL HepG2 Assay for human Metal Responsive Element (MRE) (AID 2282954); details: HepG2 MRE cis-reporter transcription, Attagene multiplex; actives raise or lower the signal
Summary of the method: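 Endogenous MRE-dependent transcription read as reporter mRNA in transiently transfected human HepG2 cells at 24 h. RNA reverse-transcribed, PCR-amplified, labelled and resolved by capillary electrophoresis; gain or loss relative to DMSO.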

[19] = ATG_M_06_CIS: Attagene CIS-FACTORIAL HepG2 Assay for M06 Transcription Factor (Internal Marker) (AID 2282950); details: HepG2 Attagene CIS-FACTORIAL M06 internal marker reporter; actives raise or lower the signal
Summary of the method: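 Read-out is fluorescence of labelled reporter cDNA fragments resolved by capillary electrophoresis after RT-PCR. Cells: HepG2 carrying transfected cis-promoter reporter units, treated 24 h. Gain or loss of signal fitted relative to DMSO.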

[20] = ATG_M_61_CIS: Attagene CIS-FACTORIAL HepG2 Assay for M61 Transcription Factor (Internal Marker) (AID 2282937); details: HepG2 Attagene CIS-FACTORIAL M61 internal marker reporter; actives raise or lower the signal
Summary of the method: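 Transfect HepG2 with MRTUs; dose 24 h; isolate RNA; reverse-transcribe with DNase I treatment; PCR-amplify, FAM-label and cut with HpaI for 2 h at 37 C; resolve by CE. Bidirectional fitting against DMSO.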

Measured: AC50

O=C(C=Cc1ccccc1)OCC=Cc1ccccc1
inactive: [1] | [2] | [3] | [4] | [5] | [6] | [7] | [8] | [9] | [10] | [11] | [12] | [13] | [14] | [15] | [16] | [17] | [18]

Cc1ccc(S(=O)(=O)OCC(F)(F)C(F)(F)C(F)(F)C(F)(F)C(F)(F)C(F)F)cc1
inactive: [1] | [2] | [3] | [4] | [5] | [6] | [7] | [8] | [9] | [10] | [11] | [12] | [13] | [14] | [19] | [15] | [16] | [18]

O=C(O)C(F)(F)C(F)(F)C(F)(F)C(F)(F)C(F)(F)C(F)(F)C(F)(F)C(F)(F)C(F)(F)C(F)F
active: [5] 26.3 µM | [13] 27.1 µM | [18] 25.3 µM
inactive: [1] | [3] | [4] | [6] | [7] | [8] | [9] | [10] | [11] | [12] | [14] | [19] | [16]

O=C(O)C(F)(F)C(F)(F)OC(F)(F)F
inactive: [2] | [20] | [3] | [4] | [5] | [6] | [7] | [8] | [9] | [10] | [11] | [12] | [13] | [14] | [19] | [15] | [16] | [17] | [18]

CCCCNc1ccccc1
inactive: [1] | [2] | [3] | [4] | [5] | [6] | [7] | [8] | [9] | [10] | [11] | [12] | [13] | [14] | [19] | [16] | [17] | [18]

O=S(=O)(O)c1ccc2ccccc2c1
inactive: [1] | [3] | [4] | [5] | [6] | [7] | [8] | [9] | [10] | [11] | [13] | [14] | [15] | [16] | [17] | [18]

CCN(CC)c1ccc2c(C)cc(=O)oc2c1
active: [18] 71.9 µM
inactive: [1] | [3] | [4] | [5] | [6] | [7] | [8] | [9] | [10] | [11] | [12] | [13] | [14] | [19] | [15] | [16] | [17]

CC(C)c1ccccc1N
active: [8] 152 µM
inactive: [1] | [2] | [3] | [4] | [5] | [6] | [7] | [9] | [10] | [11] | [12] | [13] | [14] | [19] | [16] | [18]

From PubChem BioAssay (EPA / NIEHS)
